# Test results as given in PubChem BioAssay AID492997 (Johns Hopkins Ion Channel Center, 2010).
# The whole screen tested about 4,900 compounds, of which about 2,000 (41%) were called active.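 The calls were made as follows: active = thallium signal drop beyond 5 SD of the untreated control mean, on both duplicate plates; inactive = the rest.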 The set was probably picked from earlier hits. Only a sample is shown.
# Assay: nonspecific activity without KCNK9 expression – cell-based, second counter screen, non-induced KCNK9-HEK293, counter-screen for KCNK9 inhibitor project, confirmation (AID 492997);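 as to inhibition: plate controls were buffer only IC0 wells for no effect and SID17386958 at its maximal inhibitory level for full effect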
# Conditions: non-induced KCNK9-HEK293, FluxOR thallium flux, at 10 µM; hits give high values
row,Compound,inhibition
1,O=C(N/N=C/c1ccccn1)c1cccc(NC(=O)c2ccc(Cl)cc2)c1,22.5% (active)
2,O=C1c2ccccc2C2=Nc3ccccc3SC(c3ccccc3F)C12 (configuration not stated),45.5% (active)
3,CCCC1=Nc2cc(C(=O)NCc3ccco3)ccc2Sc2ccccc21,39.5% (active)
4,O=C(C[C@H]1C(=O)N(c2ccc(F)c(F)c2)C[C@@H]1Cc1ccccc1)Nc1ccccc1,37% (active)
5,Cc1cccc2cc(CN(Cc3nnnn3Cc3ccccc3)C3CCCC3)c(=O)[nH]c12,inactive
6,COc1cc(C(CCN2CCN(c3ccccc3)CC2)c2c(OC)cc(OC)c3ccc(=O)oc23)cc(OC)c1OC (configuration not stated),inactive
7,O=c1cc(CN2CCN(c3cccc(Cl)c3)CC2)c2cc3c(cc2o1)CCCC3,inactive
8,CC1=NN(c2cccc(Cl)c2)C(=O)C12CC(C)=C(C)CS2 (configuration not stated),40.5% (active)
9,O=C1c2ccccc2S(=O)(=O)N1CC(O)Cn1c2ccccc2c2ccccc21 (configuration not stated),inactive
10,COc1cccc(OC)c1C(=O)Nc1sc2c(c1C(N)=O)CCCC2,inactive
11,O=C1/C(=C/c2ccc(F)cc2)SC(=S)N1NS(=O)(=O)c1ccccc1,inactive
12,Cc1cccc(NC(=O)c2sc3nc4c(c(-c5ccco5)c3c2N)CCC4)c1,38.5% (active)
13,Cc1nc(N2CCN(c3ccccn3)CC2)c2c(C)c(C(=O)Nc3ccc(F)c(Cl)c3)sc2n1,24.5% (active)
14,O=C(NC(=S)Nc1ccccc1C(=O)O)c1ccc(-c2ccc(Br)cc2)o1,inactive
15,O=C1CC(NNc2ccccc2)C(=O)N1c1cccc(Cl)c1 (configuration not stated),inactive
16,Cc1ccc(NC2CCCN(C(=O)CCC3(C)CC3)C2)cc1C (configuration not stated),inactive
17,CCCCOC(=O)CCCc1ccc([N+](=O)[O-])cc1[N+](=O)[O-],inactive
18,C=CCc1cc(S(=O)(=O)c2ccc(O)c(CC=C)c2)ccc1O,26% (active)
19,O=C(NCc1ccccc1)C1=C[C@@H](C2CCCCC2)C[C@@H](OCc2ccc(CO)cc2)O1,inactive
20,Cc1cc2ccccn2c1C(=O)c1cccc(F)c1,inactive
21,O=[N+]([O-])/C=C/c1ccc2c(ccn2Cc2ccccc2)c1,44.5% (active)
22,COc1ccc(Nc2ncnc3sc(-c4ccccc4)cc23)c(OC)c1,inactive
23,CCCCn1ccnc1C(=O)c1cccc(S(=O)(=O)N2c3ccccc3CC2C)c1 (configuration not stated),46.5% (active)
24,O=C(Nc1ccc2c(c1)CCC2)c1cccc(S(=O)(=O)Nc2ccccc2Cl)c1,inactive
25,CC(C)C(=O)Nc1cccc(NC(=S)NC(=O)C(c2ccccc2)c2ccccc2)c1,24% (active)

row,Compound,inhibition
1,COc1cccc(COC(=O)C2CCN(S(=O)(=O)c3ccc(Cl)cc3)CC2)c1OC,inactive
2,CCOc1ccc(OCc2ccc(C(=O)Nc3cccc(C)n3)o2)cc1,inactive
3,COc1cccc(-c2cc3nc4c(c(N5CCC6(CC5)OCCO6)n3n2)CCCC4)c1,27% (active)
4,COc1cc(C2CC(=O)N3CN(Cc4ccccc4)CSC3=C2C#N)ccc1OCc1ccccc1 (configuration not stated),inactive
5,COc1ccc(CCNc2ncnc3c2nnn3Cc2ccccc2)cc1,inactive
6,COc1cc(NC(=S)NCCSc2ccc(C)cc2)cc(OC)c1,24% (active)
7,Cc1ccc(C(=O)c2c(NC(=O)c3ccccc3)sc(C)c2C)cc1,inactive
8,COc1ccc(OC)c(-c2csc(-c3cccs3)n2)c1,26.5% (active)
9,O=C(NNc1ccccc1Cl)C(O)(c1cccc(C(F)(F)F)c1)c1cccc(C(F)(F)F)c1,inactive
10,CC1(C)CC(N2CCN(C(c3ccccc3)c3ccccc3)CC2)=CC(=[N+]2CCCCC2)C1,36% (active)
11,Oc1ccc(/C=N/Nc2nc(-c3ccccc3F)nc3ccccc23)c(O)c1,32% (active)
12,Cc1cccc(NC(=O)N(Cc2cc3cc(C)cc(C)c3[nH]c2=O)CC2COCCO2)c1 (configuration not stated),inactive
13,COc1ccc(C(=O)Nc2ccccc2C(=O)N/N=C/c2ccccc2OC)cc1,31% (active)
14,Cc1c(C(=O)Nc2ccccn2)oc2ccc(Br)cc12,29.5% (active)
15,COc1ccc(C2CC(c3cccs3)=Nc3ccccc3S2)cc1OC (configuration not stated),33% (active)
16,CCCSc1nc(NCc2ccco2)c2c3c(sc2n1)COC(C)(CC)C3 (configuration not stated),38.5% (active)
17,O=C(COC(=O)c1c2c(nc3ccccc13)CCCC2)c1ccc(Br)s1,22.5% (active)
18,Cc1cc(C)cc(NC(=O)CSCc2cnn(-c3ccccc3)c2-n2cccc2)c1,inactive
19,COC(=O)C1=C(Nc2ccc(C)cc2)C=C(C)C(C(=O)OC)C1c1ccc(F)cc1 (configuration not stated),37.5% (active)
20,COC(=O)c1cccc(C(=O)N2CCCC(Nc3ccc4c(c3)OCCO4)C2)c1 (configuration not stated),inactive
21,COc1cc(Cl)c(C)cc1NC(=O)CSc1nnc(-c2ccco2)n1CC(C)C,25.5% (active)
22,Cc1cccc(NC(=O)CN2CCCN(S(=O)(=O)c3ccc(Br)s3)CC2)c1,39.5% (active)
23,Clc1cccc(-c2nc3nc4ccccc4nc3n2Cc2ccco2)c1,inactive
24,CCCN1C(=O)C(Cc2nc3ccccc3c(=O)n2-c2ccccc2)c2cc(C)ccc21 (configuration not stated),37.5% (active)
25,Cc1ccc(S(=O)(=O)N2CCN(C(=O)COC(=O)c3c(C)cc(C)cc3C)CC2)c(C)c1,inactive

row,Compound,inhibition
1,O=C(Nc1ccc(Oc2ccccc2)cc1)c1ccco1,39.5% (active)
2,O=C(Nc1ccc(Cl)c(Cl)c1)N1CC=C(c2ccccc2)CC1,inactive
3,COc1ccc(OC)c(C(=O)c2coc3ccc(OC)cc23)c1,27% (active)
4,C[C@@]12C(=O)N(c3cccc(Br)c3)C(=O)N1[C@H](c1ccc(Cl)cc1)[C@@H]1C(=O)N(C3CCCCC3)C(=O)[C@@H]12,inactive
5,O=C(CSCc1ccc(Br)cc1)Nc1ccc(S(=O)(=O)N2CCCCCC2)cc1,inactive
6,Cc1cc(OC(C)C(=O)Nc2ccc(S(=O)(=O)Nc3onc(C)c3C)cc2)cc(C)c1Cl (configuration not stated),inactive
7,COc1cccc(NC(=S)N(CCc2c(C)[nH]c3ccccc23)Cc2ccco2)c1,30% (active)
8,CCOC(=O)CSc1nc2c(sc(=S)n2CCc2ccccc2)c(=O)n1Cc1ccco1,35.5% (active)
9,CC1(C)CC(=O)CC2(C1)NCC(c1ccccc1Cl)c1c2[nH]c2ccccc12 (configuration not stated),33% (active)
10,O=C(COC(=O)c1ccccc1)Nc1ccccc1Sc1ccccc1,34.5% (active)
11,COc1cccc(-c2cnc(OC(C)(C)C)nc2OC(C)(C)C)c1,inactive
12,COC(=O)c1sc(-c2ccc(C(C)(C)C)cc2)cc1NC(=O)/C=C/C(=O)O,inactive
13,Cc1cccc(C(=O)Nc2ccccc2N2CCN(c3ccc(F)cc3)CC2)c1,29.5% (active)
14,CCn1cnc2scc(-c3ccc(C)c(C)c3)c2c1=O,inactive
15,Cc1ccc(N2CCN(S(=O)(=O)c3ccc(F)cc3)CC2)c(C)c1,inactive
16,Fc1cccc(Cl)c1CSc1ccc(-c2ccco2)nn1,32% (active)
17,CCOC(=O)c1c(NC(=O)CSc2cn(CC)c3ccccc23)sc2c1CCC2,inactive
18,COc1ccccc1N1CCN(c2ncnc3sc(C)c(-c4ccccc4)c23)CC1,inactive
19,COC(=O)Cn1cnc2scc(-c3ccc(C)c(C)c3)c2c1=O,inactive
20,COc1cccc(-c2nn(C)c3sc(C(=O)N4CCN(c5ccccc5)CC4)cc23)c1,inactive
21,O=C(NC1Cc2ccccc2C1)c1cc(COc2cccc(C(F)(F)F)c2)on1,28% (active)
22,O=C(Cn1cc(C(=O)c2cccs2)c2ccccc21)NCc1cccs1,29.5% (active)
23,O=[N+]([O-])c1ccc(N2CCN(CC(O)COc3ccccc3)CC2)cc1 (configuration not stated),inactive
24,COc1cccc2cc(C(C)N(CCCN3CCOCC3)C(=O)Nc3ccc(Cl)cc3)oc12 (configuration not stated),28.5% (active)
25,COc1ccc(CCNC(=O)c2ccccc2OCc2ccccc2)cc1,40% (active)

row,Compound,inhibition
1,CCCCC(=O)Nc1ccccc1N1CCN(c2ccc(F)cc2)CC1,43% (active)
2,CN(CCC(=O)Nc1cc(S(=O)(=O)N(C)C)ccc1Cl)CC(=O)Nc1ccc(F)cc1,42% (active)
3,COc1ccc(/C=C2\CCc3ccccc3C2=O)c(OC)c1OC,inactive
4,Cc1ccc(C2=NN(C)c3nc4ccccc4n3C2)cc1,inactive
5,Cc1ccc(CN(N=Nc2nonc2N)c2nonc2N)c(C)c1,43.5% (active)
6,Cc1cccc(N(C)C(=O)CN2C(=O)COc3ccc(S(=O)(=O)N4CCCCCC4)cc32)c1,inactive
7,COc1ccc(-c2oc(/N=C/N3CCCC3)c(C#N)c2-c2ccc(OC)cc2)cc1,inactive
8,CCOC(=O)C(C)n1cnc2scc(-c3ccc(C)c(C)c3)c2c1=O (configuration not stated),inactive
9,CC1=C/C(=N\OS(=O)(=O)c2ccccc2)C=CC1=O,inactive
10,O=C(/C=C/NNC(=O)c1cccc(Br)c1)c1ccccc1,50% (active)
11,CC(C)(C)C1CCC(C(=O)NCC(c2cccs2)N2CCOCC2)CC1 (configuration not stated),inactive
12,CCOc1ccc2[nH]c(=O)c(CN(Cc3nnnn3CCc3ccccc3)CC3CCCO3)cc2c1 (configuration not stated),inactive
13,C=CCOc1ccc(/C=N/NC(=O)C(C)Sc2ccccn2)cc1OCC (configuration not stated),39% (active)
14,COc1ccc(-c2noc(CSc3ccc(C)cc3)n2)cc1,inactive
15,CCCCN(CC)C(=O)C1CCCN(S(=O)(=O)c2cccc3nsnc23)C1 (configuration not stated),inactive
16,Cc1cc2ccccn2c1C(=O)c1cccc(S(=O)(=O)N2CCOCC2)c1,inactive
17,COc1ccc(C(=O)C2CCCN(Cc3ccc4nonc4c3)C2)c(C)c1 (configuration not stated),inactive
18,N#Cc1nc(Cc2cccc3ccccc23)oc1NCc1ccc2c(c1)OCO2,53.5% (active)
19,c1ccc(C(c2ccccc2)N2CCN(Cc3nnnn3C3CCCCC3)CC2)cc1,29% (active)
20,CCOC(=O)N1CCN(C(=O)COc2ccc3oc4c(c3c2)CCCC4)CC1,inactive
21,Cc1ccc(OCc2cc(C(=O)N(C)CCc3ccccc3)no2)cc1C,inactive
22,CN(CCOc1ccccc1)C(=O)c1cc(COc2c(F)cccc2F)on1,inactive
